Measurements taken from PubChem BioAssay (NCATS).
Inconclusive results are not listed. A call without a number means that no potency is given here. Calls of active or inactive are those of the source. Unless noted, calls come from the whole dose curve; as a rule, active = well fitted curve in the direction sought with a large enough effect; inconclusive = small, poorly fitted or top-dose-only effect, or another doubt; inactive = no such curve, though single readings can be large; an effect the other way counts as inactive or inconclusive.

What was measured:
[1] = target: Chromobox protein homolog 1 (Homo sapiens) (UniProt P83916); test: qHTS Validation Assay for Inhibitors of HP1-beta Chromodomain Interactions with Methylated Histone Tails (AID 488953); note: nearly all actives have a fitted effect of over 50% in size; note: potency is the fitted concentration of half-maximal effect
Sequence of Chromobox protein homolog 1 (Homo sapiens) (P83916 whole entry, looked up): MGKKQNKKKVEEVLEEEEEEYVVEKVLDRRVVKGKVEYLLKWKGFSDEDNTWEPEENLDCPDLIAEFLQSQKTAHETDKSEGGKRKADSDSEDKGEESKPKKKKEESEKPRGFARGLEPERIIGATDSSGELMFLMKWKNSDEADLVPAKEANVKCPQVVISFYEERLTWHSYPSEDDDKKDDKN
Method in brief: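 Compounds pinned into a preassembled complex of HP1-beta and trimethyl-K9 histone H3(1-18) biotin peptide (50 nM each; PBS pH 7.4, 0.01% Tween-20). After 30 min, bead-based AlphaScreen detection followed.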

[2] = target: Methanococcus maripaludis chaperonin (MmCpn) (UniProt Q6LX38); test: High-Throughput Screening for Modulators of Cytosolic Chaperonin Activity: MmCpn Primary Screen (AID 488978);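 note: 50 nM MmCpn enzyme hydrolysing 30 µM ATP at 37 °C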
Sequence of Methanococcus maripaludis chaperonin (MmCpn) (Q6LX38 1-543): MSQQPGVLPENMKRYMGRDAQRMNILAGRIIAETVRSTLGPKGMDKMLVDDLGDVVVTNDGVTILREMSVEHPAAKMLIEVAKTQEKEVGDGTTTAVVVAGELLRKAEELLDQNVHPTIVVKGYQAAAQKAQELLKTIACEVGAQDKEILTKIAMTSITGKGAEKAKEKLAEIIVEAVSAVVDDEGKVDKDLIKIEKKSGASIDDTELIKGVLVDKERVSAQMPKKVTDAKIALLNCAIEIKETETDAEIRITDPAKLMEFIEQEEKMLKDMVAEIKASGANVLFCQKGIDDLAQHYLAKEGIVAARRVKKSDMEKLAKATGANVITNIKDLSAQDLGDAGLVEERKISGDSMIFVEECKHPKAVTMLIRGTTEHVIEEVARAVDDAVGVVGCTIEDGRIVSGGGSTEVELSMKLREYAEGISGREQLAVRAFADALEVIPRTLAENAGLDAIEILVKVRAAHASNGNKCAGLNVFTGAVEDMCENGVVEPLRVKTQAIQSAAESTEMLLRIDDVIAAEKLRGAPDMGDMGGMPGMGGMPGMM
Method in brief: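 MmCpn at 50 nM final was preincubated 5 min at RT with compound. ATP was then added at 30 uM final for 10 min at 37 C. ADP formed was detected by Transcreener HTRF (665/590 nm).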

[3] = target: D(1A) dopamine receptor (Homo sapiens) (UniProt P21728); test: HTS Assay for Allosteric Agonists of the Human D1 Dopamine Receptor: Primary Screen for Agonists (AID 488981)
Sequence of D(1A) dopamine receptor (Homo sapiens) (P21728 whole entry, looked up): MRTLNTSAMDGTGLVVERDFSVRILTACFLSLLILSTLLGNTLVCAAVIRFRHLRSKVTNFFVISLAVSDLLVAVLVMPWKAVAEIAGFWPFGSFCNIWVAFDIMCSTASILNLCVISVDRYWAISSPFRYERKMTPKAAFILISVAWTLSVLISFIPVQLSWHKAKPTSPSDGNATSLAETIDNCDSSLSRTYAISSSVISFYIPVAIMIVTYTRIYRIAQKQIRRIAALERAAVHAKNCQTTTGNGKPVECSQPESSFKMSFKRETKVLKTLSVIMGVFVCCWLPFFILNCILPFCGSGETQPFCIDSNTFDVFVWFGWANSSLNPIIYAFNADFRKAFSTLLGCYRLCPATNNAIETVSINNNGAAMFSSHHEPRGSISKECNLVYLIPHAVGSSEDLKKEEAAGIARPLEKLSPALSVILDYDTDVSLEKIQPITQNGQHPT
Method in brief: (§1)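 Tetracycline-induced HEK293 T-REx cells force-coupled to calcium signalling were incubated overnight at 30 C and dye-loaded at room temperature. Calcium flux over 180 s after compound addition flagged agonists; a further 180 s read after EC20 dopamine flagged potentiators.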

[4] = target: D(1A) dopamine receptor (Homo sapiens) (UniProt P21728); test: HTS Assay for Allosteric Agonists of the Human D1 Dopamine Receptor: Primary Screen for Potentiators (AID 488982); note: potency is the fitted concentration of half-maximal effect
Method in brief: as §1

[5] = target: D(1A) dopamine receptor (Homo sapiens) (UniProt P21728); test: HTS Assay for Allosteric Agonists of the Human D1 Dopamine Receptor: Primary Screen for Antagonists (AID 488983);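 note: calcium flux response to an EC80 dopamine challenge measured with no-wash dye; nearly all actives have a fitted effect of over 65% in size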; note: potency is the fitted concentration of half-maximal effect
Method in brief: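 In this primary screen, compounds are applied to calcium-dye-loaded HEK293 T-REx cells with force-coupled D1 expression induced overnight at 30 C. An EC80 of dopamine follows the 180 s compound phase, and calcium is monitored for a further 180 s.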

[6] = Validation screen for small molecules that induce genotoxicity in human embryonic kidney (HEK293T) cells expressing luciferase-tagged ELG1 (AID 493106)
Method in brief: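 In this validation screen, increased ELG1-luciferase signal flags compounds causing genetic stress. HEK293T reporter cells are treated 16 hr (37 °C, 5% CO2), developed with ONE-Glo for 30 min at room temperature, and imaged on a CCD-based reader.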

[7] = target: ATPase family AAA domain-containing protein 5 (Homo sapiens) (UniProt Q96QE3); test: Validation screen for small molecules that inhibit ELG1-dependent DNA repair in human embryonic kidney (HEK293T) cells expressing luciferase-tagged ELG1 (AID 493107); note: nearly all actives have a fitted effect of over 70% in size; note: potency is the fitted concentration of half-maximal effect
Method in brief: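 Compounds reducing 5-fluorouridine-driven ELG1-luciferase signal in HEK293T cells were scored; exposure lasted 16 hr at 37 °C with luminescence detected via ONE-Glo.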

[8] = qHTS for Inhibitors of Cell Surface uPA Generation: Validation Assay (AID 493164);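 note: RAW 264.7 macrophage cells exposed to compound for 18 h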
Method in brief: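 Compounds are titrated over seven points (2.45 nM–38.3 uM final) onto pre-plated RAW 264.7 cells and incubated for 18 h. Retained intracellular ATP, measured with ATP-Lite, indicates blocked lethal factor entry.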

[9] = target: Peptidyl-prolyl cis-trans isomerase NIMA-interacting 1 (Homo sapiens) (UniProt Q13526); test: qHTS Validation Assay to Find Inhibitors of Pin1 (AID 504536; active = well fitted inhibition curve with a large enough effect in the polarisation, with a control signal flat, not every such curve was filed as active; the % refers to the polarisation)
Sequence of Peptidyl-prolyl cis-trans isomerase NIMA-interacting 1 (Homo sapiens) (Q13526 whole entry, looked up): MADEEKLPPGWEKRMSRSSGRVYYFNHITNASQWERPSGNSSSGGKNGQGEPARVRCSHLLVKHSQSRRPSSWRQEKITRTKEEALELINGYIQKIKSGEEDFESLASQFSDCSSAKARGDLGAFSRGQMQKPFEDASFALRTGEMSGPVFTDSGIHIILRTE
Method in brief: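 Fluorescence polarization competition: compounds (titration) displace HiFluor-488-labeled Pin1-1b peptide from Pin1 (0.3 uM final) in pH 7.5 HEPES buffer with DTT, 10 min at room temperature; %Activity normalized to no-enzyme wells, curves fitted.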

[10] = target: Phosphoglycerate kinase, glycosomal (Trypanosoma brucei brucei) (UniProt P07378); test: qHTS Validation Assay to Find Inhibitors of Phosphoglycerate Kinase (AID 504547)
Sequence of Phosphoglycerate kinase, glycosomal (Trypanosoma brucei brucei) (P07378 whole entry, looked up): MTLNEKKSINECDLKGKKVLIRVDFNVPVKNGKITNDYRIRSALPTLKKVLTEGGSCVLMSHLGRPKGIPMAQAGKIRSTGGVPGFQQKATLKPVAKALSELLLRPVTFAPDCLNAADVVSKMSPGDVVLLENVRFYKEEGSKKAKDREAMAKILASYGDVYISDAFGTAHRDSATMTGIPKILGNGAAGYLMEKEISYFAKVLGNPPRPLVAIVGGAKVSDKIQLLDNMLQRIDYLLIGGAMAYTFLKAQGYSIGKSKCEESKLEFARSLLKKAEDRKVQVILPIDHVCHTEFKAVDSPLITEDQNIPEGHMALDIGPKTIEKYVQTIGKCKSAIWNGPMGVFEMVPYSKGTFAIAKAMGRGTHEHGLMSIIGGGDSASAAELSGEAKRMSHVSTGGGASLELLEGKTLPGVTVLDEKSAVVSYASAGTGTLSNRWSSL
Method in brief: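 In TEA buffer (100mM, pH 7.6) containing 5mM MgCl2 and 0.01% Tween-20, the GAPDH-coupled PGK reaction proceeded for 60 minutes at room temperature before a single luminescence reading using Kinase-Glo Plus.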

[11] = target: phosphoglycerate mutase (Leishmania major) (UniProt Q4Q090); test: qHTS Validation Assay to Find Inhibitors of Phosphoglycerate Mutase (AID 504548); settings: Potency: inhibition qHTS;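 note: end-point luminescence from Kinase-GloPlus after the PGAM reaction; series mostly up to about 58 µM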
Sequence of phosphoglycerate mutase (Leishmania major) (Q4Q090 1-553): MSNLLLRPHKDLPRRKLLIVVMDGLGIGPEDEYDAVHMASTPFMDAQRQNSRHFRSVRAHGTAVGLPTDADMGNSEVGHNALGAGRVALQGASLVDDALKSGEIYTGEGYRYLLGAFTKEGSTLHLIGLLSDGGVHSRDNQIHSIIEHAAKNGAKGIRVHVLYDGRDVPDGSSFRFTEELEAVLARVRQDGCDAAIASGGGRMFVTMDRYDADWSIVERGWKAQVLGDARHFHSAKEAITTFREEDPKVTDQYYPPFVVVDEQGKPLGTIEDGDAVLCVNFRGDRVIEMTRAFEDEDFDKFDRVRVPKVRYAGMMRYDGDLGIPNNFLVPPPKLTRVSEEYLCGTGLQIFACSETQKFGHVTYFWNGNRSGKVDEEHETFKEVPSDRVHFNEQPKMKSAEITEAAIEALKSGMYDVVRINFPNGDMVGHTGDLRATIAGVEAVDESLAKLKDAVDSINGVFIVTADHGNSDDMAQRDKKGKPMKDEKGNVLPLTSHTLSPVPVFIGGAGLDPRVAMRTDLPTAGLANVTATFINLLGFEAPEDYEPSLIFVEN
Method in brief: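 L. major PGAM (1.25nM final) was added to substrate buffer and pinned compound, incubated 45 minutes at room temperature, then Kinase-GloPlus added; luminescence read after 10 minutes. Buffer: 100 mM TEA pH 7.6, 5 mM MgCl2, 0.01% Tween-20.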

[12] = Inducers of the Endoplasmic Reticulum Stress Response (ERSR) in human glioma: Validation (AID 504836)
Method in brief: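 Stably transfected U87-MG human glioma cells carrying a GRP78-based luminescent sensor were seeded at 1000 cells/well, pin-dosed with compounds and incubated 16 h. Luciferase reagent was then added, and end-point luminescence was read after 10 min at room temperature.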

[13] = target: Transient receptor potential cation channel subfamily V member 1 (Homo sapiens) (UniProt Q8NER1); test: HTS Assay for Compounds that Act as Enhancers of the Vanilloid Receptor 1 (AID 488979)
Sequence of Transient receptor potential cation channel subfamily V member 1 (Homo sapiens) (Q8NER1 whole entry, looked up): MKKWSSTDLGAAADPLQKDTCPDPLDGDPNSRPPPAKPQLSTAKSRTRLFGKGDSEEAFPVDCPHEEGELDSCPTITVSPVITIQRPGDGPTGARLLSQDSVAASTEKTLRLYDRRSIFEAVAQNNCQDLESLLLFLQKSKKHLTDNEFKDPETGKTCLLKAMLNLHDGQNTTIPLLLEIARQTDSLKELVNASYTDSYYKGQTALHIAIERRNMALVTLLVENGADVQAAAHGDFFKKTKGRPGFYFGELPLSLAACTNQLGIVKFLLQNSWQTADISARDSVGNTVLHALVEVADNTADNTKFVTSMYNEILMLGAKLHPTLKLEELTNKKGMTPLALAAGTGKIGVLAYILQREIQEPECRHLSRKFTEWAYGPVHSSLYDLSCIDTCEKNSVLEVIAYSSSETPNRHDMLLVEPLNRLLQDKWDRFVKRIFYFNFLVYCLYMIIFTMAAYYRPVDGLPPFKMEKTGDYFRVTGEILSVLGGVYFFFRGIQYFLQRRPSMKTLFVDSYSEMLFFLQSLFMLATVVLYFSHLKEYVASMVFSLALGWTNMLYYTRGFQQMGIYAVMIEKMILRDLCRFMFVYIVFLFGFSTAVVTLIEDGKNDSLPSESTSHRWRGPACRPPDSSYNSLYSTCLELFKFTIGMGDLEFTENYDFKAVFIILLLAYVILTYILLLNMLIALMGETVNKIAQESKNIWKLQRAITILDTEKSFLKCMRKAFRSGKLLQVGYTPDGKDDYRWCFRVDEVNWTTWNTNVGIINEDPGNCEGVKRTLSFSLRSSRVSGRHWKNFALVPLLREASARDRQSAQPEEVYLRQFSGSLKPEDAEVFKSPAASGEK
Method in brief: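 TRPV1-expressing cells loaded with Fluo-8 calcium dye; compounds added and calcium influx read kinetically for 3 min (agonist phase), then capsaicin at EC20 added and read 2 min more for enhancement. Fluorescence ex 480/em 520 nm.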

[14] = Nrf2 qHTS screen for inhibitors: Validation (AID 493153; active = well fitted inhibition curve with a large enough effect in the main read-out, with a control signal flat, not every such curve was filed as active); settings: Potency: luciferase luminescence; viability change: measured here: cytotoxicity max response
Method in brief: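 In this counterscreened reporter format, each well gives two signals: CellTiter-Fluor fluorescence for cytotoxicity and ARE-luciferase luminescence for Nrf2 function. A549 ARE_Fluc cells in 5% FBS OPTI-MEM were exposed to compound titrations for 18-24 h.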

[15] = target: Galactokinase (Homo sapiens) (UniProt P51570); test: qHTS Validation Assay for Inhibitors of Human Galactokinase (GALK) (AID 493189)
Sequence of Galactokinase (Homo sapiens) (P51570 whole entry, looked up): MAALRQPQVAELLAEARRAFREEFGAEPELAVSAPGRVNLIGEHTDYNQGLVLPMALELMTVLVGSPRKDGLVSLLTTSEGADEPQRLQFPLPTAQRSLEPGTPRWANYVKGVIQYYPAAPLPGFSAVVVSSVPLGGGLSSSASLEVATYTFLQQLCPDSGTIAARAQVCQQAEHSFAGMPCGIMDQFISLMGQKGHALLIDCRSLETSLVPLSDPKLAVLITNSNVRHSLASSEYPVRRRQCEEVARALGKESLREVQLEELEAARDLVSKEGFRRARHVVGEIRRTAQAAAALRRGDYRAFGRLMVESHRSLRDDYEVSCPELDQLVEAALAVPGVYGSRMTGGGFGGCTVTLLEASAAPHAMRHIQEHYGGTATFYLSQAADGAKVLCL
Method in brief: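 GALK (5 nM) with 35 uM ATP and 100 uM galactose in HEPES pH 8.0 with MgCl2, NaCl, DTT and BSA. Reaction ran 1 h at room temperature. Residual ATP read by Kinase-Glo Plus luminescence.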

[16] = target: Thyrotropin receptor (Homo sapiens) (UniProt P16473); test: qHTS Assay for Antagonists of the Thyroid Stimulating Hormone Receptor (AID 488980); note: series mostly up to about 58 µM
Sequence of Thyrotropin receptor (Homo sapiens) (P16473 whole entry, looked up): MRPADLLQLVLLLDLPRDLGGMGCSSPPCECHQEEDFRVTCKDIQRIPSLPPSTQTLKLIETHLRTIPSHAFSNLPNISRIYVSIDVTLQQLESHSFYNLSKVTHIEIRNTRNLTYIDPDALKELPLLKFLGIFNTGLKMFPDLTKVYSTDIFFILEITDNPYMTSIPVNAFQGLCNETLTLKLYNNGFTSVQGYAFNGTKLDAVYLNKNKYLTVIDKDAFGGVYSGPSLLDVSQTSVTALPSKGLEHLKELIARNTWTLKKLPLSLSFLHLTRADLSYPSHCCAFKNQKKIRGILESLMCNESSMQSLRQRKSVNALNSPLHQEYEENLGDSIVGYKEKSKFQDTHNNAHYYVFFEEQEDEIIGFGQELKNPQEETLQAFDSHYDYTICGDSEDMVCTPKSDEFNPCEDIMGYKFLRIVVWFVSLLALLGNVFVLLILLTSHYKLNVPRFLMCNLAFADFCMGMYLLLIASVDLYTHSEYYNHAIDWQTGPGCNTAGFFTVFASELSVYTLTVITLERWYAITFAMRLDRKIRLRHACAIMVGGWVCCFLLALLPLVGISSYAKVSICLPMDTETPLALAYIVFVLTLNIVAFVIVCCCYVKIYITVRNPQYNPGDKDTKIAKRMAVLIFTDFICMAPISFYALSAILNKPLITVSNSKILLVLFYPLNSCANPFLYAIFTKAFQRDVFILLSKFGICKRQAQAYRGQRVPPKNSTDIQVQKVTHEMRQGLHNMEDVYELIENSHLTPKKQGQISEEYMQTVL
Method in brief: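 TSHR-transfected HEK293 cells (2000/well) in HEPES-buffered HBSS with 70 uM RO 20-1724 were stimulated with 4 nM TSH (EC80, final) in the presence of compound. cAMP was measured by HTRF competition after lysis and 30 min at RT.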

[17] = target: Thyrotropin-releasing hormone receptor (Homo sapiens) (UniProt P34981); test: qHTS for Small Molecule Agonists and Allosteric Enhancers of Human TRH Receptor: Validation Screen for Agonists (AID 493127;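 active = calcium activation more than 3 SD above the typical response in the agonist read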;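 note: intracellular calcium rise by fluo-8 fluorescence before TRH EC20 addition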); settings: TRH receptor agonist cell assay; at 2 µM; stronger effect = higher value
Sequence of Thyrotropin-releasing hormone receptor (Homo sapiens) (P34981 whole entry, looked up): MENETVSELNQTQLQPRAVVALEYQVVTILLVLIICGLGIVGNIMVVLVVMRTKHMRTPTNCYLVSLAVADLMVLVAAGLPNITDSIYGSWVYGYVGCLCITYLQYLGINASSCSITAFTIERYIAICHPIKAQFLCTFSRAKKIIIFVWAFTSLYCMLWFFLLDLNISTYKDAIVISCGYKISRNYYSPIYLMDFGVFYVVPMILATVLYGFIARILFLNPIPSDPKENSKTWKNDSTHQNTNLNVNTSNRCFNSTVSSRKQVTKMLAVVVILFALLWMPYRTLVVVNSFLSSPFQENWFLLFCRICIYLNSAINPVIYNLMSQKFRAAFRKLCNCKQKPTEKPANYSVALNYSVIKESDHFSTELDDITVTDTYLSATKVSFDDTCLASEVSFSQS
Method in brief: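 Kinetic fluorescence assay of agonist-induced calcium release: overnight-plated TRHR cells, room-temperature fluo-8 loading, baseline then compound addition with per-second reads.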

[18] = Validation screen for small molecules that induce DNA re-replication in SW480 colon adenocarcinoma cells (AID 504364)
Method in brief: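 Hoechst-stained SW480 nuclei, imaged at 405 nm excitation after 48 hr compound exposure, were counted for elevated DNA content as the re-replication signal.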

Compound | Potency [1] | outcome [2] | Potency [3] | Potency [4] | Potency [5] | Potency [6] | Potency [7] | outcome [8] | Potency [9] | Potency [10] | Potency [11] | outcome [12] | outcome [13] | Potency [14] | viability change [14] [%] | outcome [15] | outcome [16] | activation [17] | Potency [18]
COc1ccc2c(c1)c(CCN1CCOCC1)c(C)n2C(=O)c1cccc(Cl)c1Cl | 44.7 µM (active) | inactive | inactive | inactive | inactive | inactive | 8.2 µM (active) | inactive | inactive | inactive | inactive | inactive | – | – | – | – | – | – | –
Cc1o[nH]c(=O)c1CC(N)C(=O)O (stereo unspecified) | – | inactive | inactive | inactive | inactive | inactive | inactive | inactive | inactive | inactive | inactive | inactive | inactive | inactive | 2.81 | inactive | – | – | –
CN1C2CCC1CC(OC(c1ccccc1)c1ccccc1N)C2 (stereo unspecified) | – | inactive | inactive | inactive | inactive | inactive | inactive | inactive | inactive | inactive | inactive | inactive | – | inactive | -4.19 | inactive | inactive | 1.44% (inactive) | –
COc1ccc2c(c1)[C@@]13CCCC[C@H]1[C@@H](C2)NCC3 | inactive | – | inactive | inactive | inactive | inactive | inactive | inactive | inactive | inactive | inactive | inactive | – | – | – | inactive | – | 0.0625% (inactive) | inactive
CCCN1CCC[C@@H](c2cccc(O)c2)C1 | inactive | – | inactive | inactive | 11.2 µM (active) | inactive | inactive | inactive | inactive | inactive | inactive | inactive | – | inactive | -15.6 | – | – | – | –
CCCC[N+]1(C)C2CC(OC(=O)[C@H](CO)c3ccccc3)CC1C1OC12 (stereo partly specified) | inactive | – | inactive | inactive | inactive | inactive | inactive | inactive | inactive | inactive | inactive | – | – | inactive | -6.93 | – | – | – | –
CCS(=O)(=O)Nc1cccc(C(=C2CCCCC2)c2cnc[nH]2)c1 | – | inactive | inactive | inactive | inactive | inactive | inactive | inactive | inactive | inactive | inactive | inactive | inactive | inactive | 1.78 | inactive | inactive | -5.69% (inactive) | –
COc1ccc2[nH]c3c(c2c1)CCNC3 | – | inactive | inactive | inactive | inactive | inactive | inactive | inactive | inactive | inactive | inactive | inactive | inactive | – | – | inactive | inactive | 1.56% (inactive) | –
N#C/C(=C/c1ccc(O)c(O)c1)C(N)=S | 12.6 µM (active) | – | inactive | 0.517 µM (active) | inactive | – | inactive | inactive | inactive | – | inactive | inactive | – | inactive | 0.144 | – | – | – | –
NC(=O)c1ccc(OCC(O)CN2CC=C(c3ccc(F)cc3)CC2)cc1 (stereo unspecified) | – | inactive | inactive | inactive | – | inactive | inactive | inactive | inactive | inactive | inactive | inactive | inactive | inactive | 16.7 | inactive | inactive | 4.62% (inactive) | –
NC(Cc1ccc(N(CCCl)CCCl)cc1)C(=O)O (stereo unspecified) | 0.0067 µM (active) | – | inactive | inactive | inactive | – | inactive | inactive | inactive | inactive | inactive | inactive | inactive | – | – | inactive | – | -0.125% (inactive) | –
NC(=O)CI | – | inactive | inactive | inactive | inactive | inactive | inactive | inactive | inactive | inactive | inactive | – | inactive | inactive | 7.18 | inactive | – | -0.125% (inactive) | inactive
COC(=O)N1CCN(C(=O)Cc2ccc(Cl)c(Cl)c2)C(CN2CCCC2)C1 (stereo unspecified) | – | inactive | inactive | inactive | inactive | inactive | inactive | inactive | inactive | inactive | inactive | – | inactive | inactive | 0.492 | inactive | inactive | 0.875% (inactive) | –
N[C@@H](CCl)C(=O)O | – | inactive | inactive | inactive | inactive | inactive | inactive | inactive | inactive | inactive | inactive | inactive | inactive | inactive | 4.83 | inactive | inactive | 1.31% (inactive) | inactive
CC(N)Cc1c[nH]c2ccc(O)cc12 (stereo unspecified) | – | inactive | inactive | inactive | – | inactive | inactive | inactive | inactive | inactive | inactive | inactive | inactive | inactive | -2.01 | inactive | inactive | 1.38% (inactive) | inactive
